The values that follow come from PubChem BioAssay (Tox21).

Test [1] in a line: qHTS assay to identify aromatase inhibitors - cell viability counter screen (AID 743084).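 Also: cells stimulated with testosterone during compound exposure; nearly all actives have a fitted effect of over 55% in size.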 On the technique in general: In qHTS, concentration-response curves come from the screen itself.
The target of test [2] is Aryl hydrocarbon receptor (Homo sapiens) (UniProt P35869). Kind of test: qHTS assay to identify small molecule that activate the aryl hydrocarbon receptor (AhR) signaling pathway (AID 743085). Also: nearly all actives have a fitted effect of over 15% in size. Also: potency is read from the fitted curve at half-maximal effect.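 As to activation: HG2L7.5c1 human HepG2 liver cells with stably integrated DRE-driven firefly reporter; series mostly up to about 70 µM.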 In a few lines: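 24 h compound exposure, 37C, HepG2-derived HG2L7.5c1 cells with DRE-responsive luciferase. Readouts: fluorescence viability, then luminescence at room temperature after 30 min.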

A short description of test [3]: qHTS assay to identify small molecule that activate the aryl hydrocarbon receptor (AhR) signaling pathway - cell viability counter screen (AID 743086).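 Also: HepG2 liver cells carrying the AhR DRE luciferase reporter; series mostly up to about 70 µM; nearly all actives have a fitted effect of over 45% in size.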 In outline:
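HepG2-AhR-luc (HG2L7.5c1) cells, 4000/well, treated 24 h at 37 C with compound; viability measured as CellTiter-Fluor fluorescence after 30 min in the same wells as the luciferase read.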

Test [4] has as its target Peroxisome proliferator-activated receptor gamma (Homo sapiens) (UniProt P37231). The experiment in a line: qHTS assay to identify small molecule agonists of the peroxisome proliferator-activated receptor gamma (PPARg) signaling pathway (AID 743094; active = well fitted activation curve with a large enough effect in the signal ratio in the repeat runs, not every such curve was filed as active; the % refers to the signal ratio). In outline: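 Reporter activation was scored by fluorescence of cleaved LiveBLAzer B/G substrate (1 h, room temperature) in PPARg-bla HEK293H cells previously treated 17 h at 37C with DMSO-dissolved compounds.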

A short description of test [5]: qHTS assay to identify small molecule antagonists of the peroxisome proliferator-activated receptor gamma (PPARg) signaling pathway - cell viability counter screen (AID 743194). Also: nearly all actives have a fitted effect of over 55% in size. In outline: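 Cytotoxicity counter screen in PPARg-bla HEK293H cells, same wells as reporter assay. Compounds plus 50 nM rosiglitazone (final) for 17 h at 37 C, then viability read by CellTiter-Glo luminescence.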

The nature of test [6]: qHTS assay for small molecule agonists of the antioxidant response element (ARE) signaling pathway - cell viability counter screen (AID 743203; calls by dose curve; also: nearly all actives have a fitted effect of over 55% in size). In a few lines: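 Viability counter screen: stably transfected ARE-bla HepG2 line, 16 hrs compound exposure at 37C/5% CO2, ATP-based CellTiter-Glo luminescence measured in the reporter wells.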
Test [7] in a line: qHTS assay for small molecule activators of the heat shock response signaling pathway - cell viability counter screen (AID 743209). Also: nearly all actives have a fitted effect of over 50% in size. In a few lines: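 Viability of HSE-bla HeLa cells is measured with CellTiter-Glo in the wells already used for the reporter read. Compound exposure lasts 5 h at 37 C, and luminescence is read after 30 min at room temperature.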
Test [8] in a line: qHTS assay for small molecule activators of the heat shock response signaling pathway (AID 743210; active = well fitted activation curve with a large enough effect in the signal ratio in the repeat runs, with a control signal flat, not every such curve was filed as active; the % refers to the signal ratio;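 also: HeLa cells with beta-lactamase reporter driven by heat shock elements; series mostly up to about 63 µM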). In outline: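 Following overnight attachment, HSE-bla HeLa cells received test compounds for 5 h at 37 C; beta-lactamase activity was then detected via FRET substrate fluorescence.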
A short description of test [9]: qHTS assay for small molecule agonists of the antioxidant response element (ARE) signaling pathway (AID 743202; active = well fitted activation curve with a large enough effect in the signal ratio in the repeat runs, not every such curve was filed as active; the % refers to the signal ratio). In outline:
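HepG2 ARE-bla cells; 16 h treatment at 37 C; FRET-based beta-lactamase fluorescence read after 2 h substrate incubation at room temperature.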

Results filed as inconclusive are left out. The source holds several records for some structures; these can differ, active in one and inactive in another. Calls of active or inactive are those of the source. Unless noted, calls follow the shape of the dose curve; as a rule, active = well fitted curve in the direction sought with a large enough effect in the repeat runs; inconclusive = weak or mixed curves; inactive = no such curve, though single readings can be large; an effect the other way counts as inactive or inconclusive.
% is scaled to controls: 0 for no effect and ±100 for the full control effect.

Chain of Aryl hydrocarbon receptor (Homo sapiens) (P35869 whole entry, looked up): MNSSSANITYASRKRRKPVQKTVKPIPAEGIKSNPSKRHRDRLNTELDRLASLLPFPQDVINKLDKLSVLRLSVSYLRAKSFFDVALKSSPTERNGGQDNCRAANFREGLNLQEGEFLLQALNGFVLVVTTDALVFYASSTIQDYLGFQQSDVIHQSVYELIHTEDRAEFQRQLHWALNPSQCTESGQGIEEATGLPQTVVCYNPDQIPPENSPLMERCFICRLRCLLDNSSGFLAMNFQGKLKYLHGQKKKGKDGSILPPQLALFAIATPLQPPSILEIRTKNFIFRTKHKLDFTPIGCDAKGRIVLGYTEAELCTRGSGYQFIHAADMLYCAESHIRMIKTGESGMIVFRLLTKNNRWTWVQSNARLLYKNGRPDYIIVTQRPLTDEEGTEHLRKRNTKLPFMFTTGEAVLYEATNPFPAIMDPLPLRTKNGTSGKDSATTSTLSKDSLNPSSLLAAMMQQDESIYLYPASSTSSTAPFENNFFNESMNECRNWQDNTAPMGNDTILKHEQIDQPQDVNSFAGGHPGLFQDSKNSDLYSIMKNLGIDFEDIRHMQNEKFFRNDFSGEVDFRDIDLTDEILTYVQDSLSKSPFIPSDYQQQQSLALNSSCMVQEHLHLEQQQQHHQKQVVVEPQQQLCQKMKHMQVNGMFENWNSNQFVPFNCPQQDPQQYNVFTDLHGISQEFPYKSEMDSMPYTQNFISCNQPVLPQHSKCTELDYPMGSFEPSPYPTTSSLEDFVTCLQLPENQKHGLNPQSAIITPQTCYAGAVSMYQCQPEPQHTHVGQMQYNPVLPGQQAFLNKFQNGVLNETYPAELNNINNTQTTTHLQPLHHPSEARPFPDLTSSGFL
Chain of Peroxisome proliferator-activated receptor gamma (Homo sapiens) (P37231 whole entry, looked up): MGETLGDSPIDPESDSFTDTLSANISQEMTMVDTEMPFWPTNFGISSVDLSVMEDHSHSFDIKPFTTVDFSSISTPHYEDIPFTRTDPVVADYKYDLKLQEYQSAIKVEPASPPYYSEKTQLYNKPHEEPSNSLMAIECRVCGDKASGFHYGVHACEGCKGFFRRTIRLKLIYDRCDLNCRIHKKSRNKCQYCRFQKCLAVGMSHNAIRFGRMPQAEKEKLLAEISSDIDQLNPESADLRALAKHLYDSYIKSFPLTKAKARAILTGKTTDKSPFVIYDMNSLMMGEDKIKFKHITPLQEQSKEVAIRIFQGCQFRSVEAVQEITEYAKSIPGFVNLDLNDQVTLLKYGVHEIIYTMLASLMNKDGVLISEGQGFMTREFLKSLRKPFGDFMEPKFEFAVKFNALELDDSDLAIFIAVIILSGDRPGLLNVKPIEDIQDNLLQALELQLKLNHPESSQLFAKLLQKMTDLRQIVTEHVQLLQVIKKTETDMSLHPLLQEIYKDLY

Consider `O=C(OCC(COC(=O)c1cccnc1)(COC(=O)c1cccnc1)COC(=O)c1cccnc1)c1cccnc1`, for which the Potency entry in test [1], in [2] and in test [3] was “inactive” throughout. Further, the result in [4], in test [5], in [6], in test [7] and in [8] was inactive.
As for `Cc1cc(Cl)c(C)cc1Cl`, the Potency result in [1], in test [2], in [3] and in test [9] was “inactive” each time. Besides, the compound was called inactive in test [4], in test [5], in test [6], in test [7] and in test [8].
As to `CN(C)CCOCCO`, the Potency entry in test [1], in test [2], in [3] and in [9] was “inactive” in each case. Also, the result in test [4], in test [5], in test [6], in test [7] and in test [8] was inactive.
Regarding `CC(=O)NCc1c(I)c(NC(C)=O)c(I)c(C(=O)O)c1I`, the Potency entry in test [1], in test [2], in [3] and in test [9] was “inactive” each time. The compound was classed as inactive in test [4], in test [5], in [6], in [7] and in test [8].
Consider `CC1=CCC(C(C)C)=CC1`, for which the Potency result in [1], in test [2], in test [3] and in test [9] was “inactive” throughout. For the same compound, the outcome in test [4], in test [5], in [6], in [7] and in [8] was inactive.
For `CCOCCOCCOCC`, the Potency entry in test [1], in test [2], in [3] and in test [9] was “inactive” each time. In addition, the compound was called inactive in test [4], in [5], in [6], in test [7] and in test [8].
For the compound `CC(COC(C)(C)C)OCCCO` (configuration not stated), the Potency entry in test [1], in [2] and in test [3] was “inactive” in each case. Moreover, the result in test [4], in [5], in test [6] and in test [7] was inactive.
For the compound `O=C(OCC1(COC(=O)c2cccnc2)CCCC(COC(=O)c2cccnc2)(COC(=O)c2cccnc2)C1O)c1cccnc1`, the Potency result in [1], in test [2], in test [3] and in test [9] was “inactive” in each case. Besides, the call in test [4], in test [5], in test [6], in [7] and in test [8] was inactive.
Regarding `C[Si](C)=O`, the activity change, negative = cytotoxicity in [1] is -1.09% [at 8.47 µM] (inactive); in test [5], 17.1% [at 5.95 µM] (inactive); in test [7], 6.74% [at 5.95 µM] (inactive). The activation was -0.45% [at 8.47 µM] (inactive) in [2], -3.83% [at 7.08 µM] (inactive) in test [4], -4.69% [at 8.36 µM] (inactive) in test [9] and -1.34% [at 5.95 µM] (inactive) in test [8]. For the same compound, the viability change, negative = cytotoxic in test [3] is -0.537% [at 8.47 µM] (inactive); in test [6] it was -8.17% [at 8.36 µM] (inactive).
Consider `O=C(O)c1ccc(Cl)cc1Cl`, for which the Potency result in [1], in test [2], in [3] and in test [9] was “inactive” in each case. Further, the outcome in [4], in test [5], in test [6], in test [7] and in test [8] was inactive.
Take `c1ccc2nccnc2c1`: the Potency entry in test [1], in test [2], in test [3] and in test [9] was “inactive” throughout. For the same compound, the call in test [4], in test [5], in [6], in [7] and in test [8] was inactive.
For `C=C(C)C(=O)OCCN(CC)CC`, the Potency result in [1], in test [2], in test [3] and in test [9] was “inactive” in each case. Further, the compound was called inactive in test [4], in test [5], in test [6] and in test [8].
As for `CC[C@H](C)C(=O)O[C@H]1C[C@H](O)C=C2C=C[C@H](C)[C@H](CC[C@@H](O)C[C@@H](O)CC(=O)O)[C@H]21`, the Potency result in test [1], in test [2] and in test [3] was “inactive” throughout. Besides, the compound was called inactive in test [4], in [5], in test [6], in [7] and in test [8].
Take `CCOC(=O)[C@H](CCc1ccccc1)N[C@@H](C)C(=O)N1C(=O)N(C)C[C@H]1C(=O)O`: the Potency result in test [1], in test [2], in test [3] and in test [9] was “inactive” throughout. Moreover, the compound was called inactive in test [4], in test [5], in test [6] and in test [8].
With `Oc1cn2c(n1)Nc1ccc(Cl)c(Cl)c1C2`, the Potency entry in test [1] and in test [3] was “inactive” throughout. In test [2], the Potency was 23.7 µM (active) and inactive. For the same compound, the compound was classed as inactive in test [4], in [5], in test [6] and in test [7].
Regarding `CC(=O)c1sc(C)nc1C`, the Potency entry in test [1], in [2], in test [3] and in test [9] was “inactive” in each case. Further, the compound was classed as inactive in [4], in test [5], in [6], in test [7] and in test [8].
In the case of `COc1ccc2c(c1)C(=O)N(CCc1ccc(S(=O)(=O)NC(=O)NC3CCCCC3)cc1)C(=O)C2(C)C`, the Potency result in test [1], in [2] and in test [3] was “inactive” each time. The outcome in test [4], in [5], in [6] and in [7] was inactive.
For `CCc1ccc(C=O)cc1`, the Potency result in test [1], in [2], in test [3] and in test [9] was “inactive” in each case. Also, the outcome in test [4], in test [5], in [6], in test [7] and in test [8] was inactive.
`COc1ccc(Br)c(C)c1`: the Potency result in [1], in [2] and in test [3] was “inactive” in each case. For the same compound, the compound was classed as inactive in [4], in test [5], in test [6], in test [7] and in test [8].
Regarding `NNc1nnc(NN)c2ccccc12`, the Potency entry in [1], in test [3] and in [9] was “inactive” throughout. Further, the Potency in test [2] is 29.8 µM (active). Also, the outcome in test [4], in [5], in [6], in test [7] and in test [8] was inactive.
Turning to `CC(C)NCC(O)COc1ccc(COCCOC(C)C)cc1` (configuration not stated), the Potency entry in [1], in test [2] and in [3] was “inactive” in each case. Moreover, the compound was called inactive in test [4], in test [5], in test [6], in test [7] and in [8].
In the case of `CNS(=O)(=O)CCc1ccc2[nH]cc(C3CCN(C)CC3)c2c1`, the Potency result in [1], in [2], in test [3] and in test [9] was “inactive” each time. For the same compound, the compound was called inactive in test [4], in test [5], in test [6], in test [7] and in test [8].
Consider `CCCCCCOC(=O)CC`, for which the Potency result in test [1], in test [2], in [3] and in [9] was “inactive” each time. The compound was classed as inactive in [4], in test [5], in test [6], in [7] and in test [8].
In the case of `COC(=O)CCCCCCCC(=O)OC`, the Potency entry in test [1], in test [2] and in test [3] was “inactive” throughout. In addition, the outcome in test [4], in test [5], in test [6] and in test [7] was inactive.
In the case of `CC(=O)Nc1cccc(C)c1`, the Potency entry in test [1], in test [2], in test [3] and in test [9] was “inactive” each time. In addition, the outcome in test [4], in test [5], in [6], in [7] and in [8] was inactive.
With `CCCCCOC(=O)CCC`, the Potency result in test [1], in test [2] and in test [3] was “inactive” in each case. Further, the call in test [4], in [5], in test [6] and in test [7] was inactive.
Turning to `CCCCCCCCCCCCCC`, the Potency result in test [1], in [2] and in test [3] was “inactive” in each case. In addition, the compound was called inactive in test [4], in test [5], in [6], in test [7] and in [8].
As to `CC(=O)Nc1ccc(S(=O)(=O)Cl)cc1`, the Potency result in [1], in test [2], in test [3] and in test [9] was “inactive” in each case. Moreover, the outcome in test [4], in test [5], in test [6], in test [7] and in test [8] was inactive.
`COCCOCCOCCOCCO`: the Potency result in [1], in test [2] and in test [3] was “inactive” throughout. For the same compound, the outcome in test [4], in test [5], in test [6] and in [7] was inactive.
